Hit rate of the full screen: of about 190,000 compounds, about 1,300 (0.68%) were called active. This excerpt belongs to a sample that is enriched for actives. Values without a mark were called inactive. Cut-off read from the data, not from the text of the source: active = inhibition above about 50%; inactive = the rest.
Molecular target: Mannose-6-phosphate isomerase (Homo sapiens) (UniProt P34949)
Assay: MPI inhibition at elevated mannose 6-phosphate – biochemical, fluorescence intensity, high mannose 6-phosphate, primary screen (AID 1220)
Settings: recombinant PMI enzyme, coupled fluorescence intensity; at 20 µM; active compounds read high

Mannose-6-phosphate isomerase (Homo sapiens), sequence (P34949 whole entry, looked up): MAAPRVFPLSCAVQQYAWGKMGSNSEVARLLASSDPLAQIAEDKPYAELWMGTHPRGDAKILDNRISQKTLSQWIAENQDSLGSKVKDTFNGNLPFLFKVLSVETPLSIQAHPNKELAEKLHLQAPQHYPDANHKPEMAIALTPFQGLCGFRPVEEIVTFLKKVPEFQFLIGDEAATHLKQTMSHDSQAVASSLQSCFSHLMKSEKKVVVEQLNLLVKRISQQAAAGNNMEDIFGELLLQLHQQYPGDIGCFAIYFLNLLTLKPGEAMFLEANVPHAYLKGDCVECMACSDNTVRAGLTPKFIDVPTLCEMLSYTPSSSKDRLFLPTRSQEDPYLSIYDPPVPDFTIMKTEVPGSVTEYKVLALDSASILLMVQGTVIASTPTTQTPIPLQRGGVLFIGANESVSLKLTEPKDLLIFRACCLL

Row | SMILES | inhibition
1 | Cc1c(C(=O)OCC(=O)Nc2ccc3c(c2)OCO3)cccc1[N+](=O)[O-] | 16.9%
2 | Oc1ccc2ccccc2c1/C=N/c1nc2c(s1)CCCC2 | 46.1%
3 | Fc1ccc2nc(C3CCCCN3Cc3nc(CC4CC4)no3)[nH]c2c1 (centres undefined) | 53.6% (active)
4 | COc1ccc(Br)cc1C1CC(=O)N2CN(Cc3ccccc3)CSC2=C1C#N (centres undefined) | 55.7% (active)
5 | COc1ccccc1NC(=O)NS(=O)(=O)c1ccc(C)cc1 | 1.2%
6 | COc1cccc(CN(C)C(=O)c2cccnc2SC)c1OC | -6.5%
7 | O=c1c2ccccc2nc(-c2cccs2)n1-c1cccc2ccccc12 | -3.7%
8 | COC(=O)c1cn(C)c2ccc(S(=O)(=O)N3CCOCC3)cc2c1=O | 0.8%
9 | COCCCNC(=O)c1cc(C(=O)c2c(-c3c(Cl)cccc3Cl)noc2C)c[nH]1 | -2.4%
10 | O=C(COC(=O)COc1ccccc1[N+](=O)[O-])NC1CCCC1 | -5.1%
11 | Cc1ccc(CN(c2ccc(C(=O)N3CCCC3)cc2)S(C)(=O)=O)cc1 | -1.2%
12 | O=S(=O)(c1ccc(Cl)cc1)N1CCN(Cc2ccc(O)c3ncccc23)CC1 | 45.3%
13 | N#C/C(=C\c1cc(Cl)ccc1O)C(=O)NC1CCCCC1 | 10.6%
14 | COc1ccc(CCNC2CC(=O)N(CCc3ccc(OC)c(OC)c3)C2=O)cc1OC (centres undefined) | 1.6%
15 | Cc1ccccc1C(=O)NC(=S)Nc1ccc(S(=O)(=O)N2CCOCC2)cc1 | 3.6%
16 | CN1CCC(N2CCCC(C(=O)O)C2)CC1 (centres undefined) | -1.5%
17 | Cc1nc2c(c(=O)n1CCC1=CCCCC1)c1nc3ccccc3nc1n2/N=C/c1ccco1 | 15.8%
18 | Cc1ccc(OCCOc2ccc(Br)cc2/C=N\NC(N)=O)cc1 | 4%
19 | Cc1ccc(C)c2nc3sc(C(=O)N4CCOCC4)c(N)c3cc12 | 2.2%
20 | O=C1C2C3C=CC(C3)C2C(=O)N1/N=C/c1ccc(-c2ccccc2[N+](=O)[O-])o1 (centres undefined) | 51.5% (active)
21 | CCOC(=O)N/N=C1\CC(C)CC(C)(C)C1 (centres undefined) | 4.2%
22 | O=C(NCc1ccccc1)NC1CCCCC1 | 5.5%

Row | SMILES | inhibition
23 | O=C(O)c1ccccc1NS(=O)(=O)c1ccc2c3c(cccc13)C(=O)N2 | -2%
24 | C/C(=N\NC(=O)CN(c1ccccc1)S(=O)(=O)c1ccccc1[N+](=O)[O-])C(C)(C)C | 8.8%
25 | COc1ccccc1-c1nc2cc3ccccc3cc2nc1-c1ccccc1OC | 50.1% (active)
26 | CCc1c(C(=O)Nc2ccc(OC)c(Cl)c2)[nH]c(C)c1C(C)=O | -0.2%
27 | COCCCn1c(=N)c(C(=O)NCC2CCCO2)cc2c(=O)n3ccccc3nc21 (centres undefined) | 5.1%
28 | CC1(N2CCOCC2)C(=O)c2ccccc2C1=O | -17.3%
29 | COc1ccc(CCN2C(=O)C3C4C=CC(C4)C3C2=O)cc1OC (centres undefined) | 14%
30 | CCOc1ccccc1NC(=O)CCN(c1ccc(C)cc1)S(=O)(=O)c1ccccc1 | 5.3%
31 | Cc1ccc(NC(=S)N2CCCN(Cc3ccc(F)cc3)C2)c(C)c1 | -3.7%
32 | CCOc1cc(N2CCOCC2)c(OCC)cc1NC(=O)CCC1CCCC1 | 17.2%
33 | N#CC(=C=[N-])C1=C(C#N)C(c2ccccc2F)C([n+]2ccccc2)C(O)(C2CC2)N1 (centres undefined) | 21.1%
34 | Cc1ccc(NC(=S)NN(C)c2cc(C)nc(C)n2)cc1 | -11%
35 | CC(=O)c1cccc(NC(=O)/C(=C\c2cccnc2)NC(=O)c2ccco2)c1 | -6.2%
36 | O=C(O)c1cccc(NS(=O)(=O)c2ccc(-c3ccc(S(=O)(=O)Nc4cccc(C(=O)O)c4)cc3)cc2)c1 | 53.1% (active)
37 | COc1cc(-c2n[nH]c(=S)n2-c2cc(C(F)(F)F)ccc2Cl)cc(OC)c1OC | 8.8%
38 | COc1ccc(C(C)C)cc1S(=O)(=O)N1CCN(c2ccccc2)CC1 | 6.8%
39 | COc1ccc(C2=COc3ccccc3C(=O)N2)cc1 | -6.2%
40 | O=C(N/N=C/c1ccc(Br)o1)c1ccc2c(c1)OCCO2 | 0%
41 | CC(NC(=O)Cc1ccccc1)c1nc2ccccc2[nH]1 (centres undefined) | -7.3%
42 | CCn1c2ccccc2c2cc(NC(=S)N3CCOCC3)ccc21 | 3%
43 | CCC(CO)NCc1ccc(OCC(=O)Nc2cccc(C(F)(F)F)c2)c(OC)c1 (centres undefined) | -1.3%
44 | CCOC(=O)c1c(C)oc2c1c(C(c1cccnc1)N1CCN(C)CC1)c(O)c1ccccc12 (centres undefined) | 28.8%

Row | SMILES | inhibition
45 | CCCN1CCC(NC(=S)Nc2ccc(OC)c(OC)c2)CC1 | -3%
46 | CN1CCN(S(=O)(=O)c2ccc3c(c2)OCCO3)CC1 | -4.9%
47 | Cc1cccc(NC(=O)CS(=O)(=O)c2cn(C)c3ccccc23)c1 | 17.7%
48 | O=C1CC(c2ccccc2)n2nc(NC(=O)c3cccnc3)nc2N1 (centres undefined) | -4.6%
49 | COc1ccccc1-n1c(CNC(=O)c2cccc([N+](=O)[O-])c2C)n[nH]c1=S | -7.8%
50 | CC1(C)Cc2ccccc2C(/C(=N/O)C(N)=O)=N1 | 5.1%
51 | CCOC(=O)/C(N=Nc1ccc(C(=O)O)cc1[N+](=O)[O-])=C(\C)O | -1.9%
52 | CCOc1cc(C2CC(=O)N3CN(C4CCCCC4)CSC3=C2C#N)ccc1O (centres undefined) | 49%
53 | COc1ccc(C(=O)Nc2nc3c(s2)Cc2cc(OC)ccc2-3)cc1 | 26.8%
54 | Cc1ccc(C2C(C#N)=C(N)Oc3c2sc2ccccc32)o1 (centres undefined) | 57.5% (active)
55 | CCCn1c(SCC(=O)NCc2ccc(OC)cc2)n[nH]c1=O | 11.2%
56 | O=C(COC(=O)c1ccc(S(=O)(=O)NCc2ccco2)cc1)NCCC1=CCCCC1 | -19.9%
57 | Cc1ccc(S(=O)(=O)Nc2ccc(O)c(Sc3ncn[nH]3)c2)cc1 | 27.6%
58 | N#Cc1ccc(NC(=O)CN2C(=O)NC(Cc3ccccc3)C2=O)cc1 (centres undefined) | 3.6%
59 | Cc1ccc(C2CC(=O)N3CN(c4ccc(Br)cc4)CSC3=C2C#N)o1 (centres undefined) | -40.7%
60 | CC(Cl)c1cc(-c2ncc(C(F)(F)F)cc2Cl)no1 (centres undefined) | -4.3%
61 | CCC(=O)Nc1cc(C(C)C)c(O)cc1C | -2.4%
62 | CCCCNC(=O)c1ccc(CNS(=O)(=O)c2ccc(Br)cc2)cc1 | 4.4%
63 | O=C1Nc2ccc(NS(=O)(=O)c3cccs3)c3cccc1c23 | 65.7% (active)
64 | COc1cnc(-c2ccccn2)nc1Oc1ccccc1 | 12.7%

From PubChem BioAssay AID1220 (Sanford-Burnham Center for Chemical Genomics, 2008)
